Measured values as given in PubChem BioAssay AID1159580 (chemical genetic matrix, 2015).
In all, about 5,500 compounds went through this assay and about 2,000 (36%) were called active. Another 18% or so got no clear call; they are omitted. No stated cut-off is given here; in the data, active means normalized growth mostly below about 0.91 (no sharp cut-off); inconclusive means no clear call, values can overlap the other calls; inactive means mostly above about 0.92. This is one part of the list.

Assay: chemical genetic growth profiling, strain panel (AID 1159580);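 further: tested at 20 µM; growth read once vehicle control cultures reached saturation at 30 °C; 1 = growth at the plate median or of vehicle wells; lower values mean less growth of the strain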
Conditions: S. cerevisiae deletion strains, growth OD
[1] = locus YAL040C, strain CLN3, active compounds read low
[2] = locus YCL061C, strain MRC1 (second series), active compounds read low
[3] = locus YDR150W, strain NUM1, active compounds read low
[4] = locus YDR363W, strain ESC2, active compounds read low
[5] = locus YER002W, strain NOP16, active compounds read low
[6] = locus YGR078C, strain PAC10, active compounds read low
[7] = locus YNL128W, strain TEP1, active compounds read low
[8] = locus YNL153C, strain GIM3, active compounds read low
[9] = locus YNL175C, strain NOP13, active compounds read low
[10] = locus YNL197C, strain WHI3, active compounds read low
[11] = locus YNL224C, strain SQS1, active compounds read low
[12] = locus YOR083W, strain WHI5 (second series), active compounds read low
[13] = locus YPL241C, strain CIN2, active compounds read low

Measured: normalized growth

CNCC[C@H](Oc1ccc(C(F)(F)F)cc1)c1ccccc1
inactive: [1] 0.981 | [2] 0.985 | [3] 0.993 | [4] 1.01 | [5] 1.01 | [6] 0.969 | locus YMR263W, strain SAP30, active compounds read low 0.997 | [7] 1.01 | [8] 0.886 | [9] 1 | [10] 0.988 | [11] 1 | [12] 0.874 | [13] 0.982

CNCC[C@@H](Oc1ccc(C(F)(F)F)cc1)c1ccccc1
inactive: [1] 1.04 | [2] 0.977 | [3] 0.998 | [4] 0.943 | [5] 0.993 | [6] 1.01 | locus YJR075W, strain HOC1, active compounds read low 0.982 | locus YMR307W, strain GAS1, active compounds read low 0.999 | [7] 1.03 | [8] 1.01 | [9] 1.04 | [10] 1.01 | [11] 1.02 | locus YNL322C, strain KRE1, active compounds read low 0.963 | [12] 1.01 | locus YPL055C, strain LGE1, active compounds read low 0.975 | [13] 0.978
